Data reported in the supplement of paper PMC11732987, “Enantioselective OTUD7B fragment discovery through chemoproteomics screening and high-throughput optimisation” (Communications Chemistry, 2025).

What was measured:
Test in all cases: log2 ratio of Biotin-Ahx-Ub-VS probe labelling (fragment/DMSO); higher = less target engagement (more negative = stronger competition), active = hit call of the paper (q ≤ 0.05, log2 ratio ≤ -1)
Conditions in all cases: compound concentration: 200 uM; treatment time: 3 h
USP19 = target: T1, USP19 (UniProt O94966)
T1 sequence (whole entry): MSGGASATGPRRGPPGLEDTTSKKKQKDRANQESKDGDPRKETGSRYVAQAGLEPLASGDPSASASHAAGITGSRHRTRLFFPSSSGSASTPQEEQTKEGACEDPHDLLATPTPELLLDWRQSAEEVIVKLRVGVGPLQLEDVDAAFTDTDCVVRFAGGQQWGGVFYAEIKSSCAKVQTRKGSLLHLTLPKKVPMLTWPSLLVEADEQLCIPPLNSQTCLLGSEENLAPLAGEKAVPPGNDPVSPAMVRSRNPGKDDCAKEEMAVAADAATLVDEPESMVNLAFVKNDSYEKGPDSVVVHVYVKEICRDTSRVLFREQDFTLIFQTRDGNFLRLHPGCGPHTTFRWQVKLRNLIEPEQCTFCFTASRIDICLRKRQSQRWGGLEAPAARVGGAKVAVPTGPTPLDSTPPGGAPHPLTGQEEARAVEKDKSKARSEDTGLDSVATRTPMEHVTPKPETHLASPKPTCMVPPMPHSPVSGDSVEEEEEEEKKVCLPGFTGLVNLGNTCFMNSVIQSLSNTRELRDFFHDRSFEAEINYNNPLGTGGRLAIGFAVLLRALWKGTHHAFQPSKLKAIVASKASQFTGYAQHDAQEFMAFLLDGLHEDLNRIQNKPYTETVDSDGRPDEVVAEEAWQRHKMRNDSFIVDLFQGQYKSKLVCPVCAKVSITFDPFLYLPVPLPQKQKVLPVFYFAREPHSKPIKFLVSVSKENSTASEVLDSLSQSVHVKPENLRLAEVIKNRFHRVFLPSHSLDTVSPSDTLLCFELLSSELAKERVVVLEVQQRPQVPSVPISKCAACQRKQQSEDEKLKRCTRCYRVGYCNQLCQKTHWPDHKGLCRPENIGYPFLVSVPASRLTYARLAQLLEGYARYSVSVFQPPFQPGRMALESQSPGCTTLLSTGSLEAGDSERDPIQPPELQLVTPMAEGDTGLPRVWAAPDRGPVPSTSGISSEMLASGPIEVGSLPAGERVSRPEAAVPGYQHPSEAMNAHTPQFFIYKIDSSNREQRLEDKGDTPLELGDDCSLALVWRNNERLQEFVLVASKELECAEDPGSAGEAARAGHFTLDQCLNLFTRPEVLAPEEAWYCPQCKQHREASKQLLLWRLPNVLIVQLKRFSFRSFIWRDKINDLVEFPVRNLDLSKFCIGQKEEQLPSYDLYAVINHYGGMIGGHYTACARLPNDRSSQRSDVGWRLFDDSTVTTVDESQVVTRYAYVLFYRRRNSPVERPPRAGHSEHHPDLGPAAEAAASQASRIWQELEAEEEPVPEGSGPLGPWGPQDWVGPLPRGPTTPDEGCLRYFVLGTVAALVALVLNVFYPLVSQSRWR
Method in brief: (§1)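 Global-median-normalised Spectronaut label-free quantities were compared by unpaired t-test, and values are average log2 ratios of fragment over vehicle. Only proteins with ≥2 unique peptides were used. HEK293T lysate (495 µg per sample) was treated in triplicate with fragment at 200 µM or vehicle for 3 h and then with Biotin-Ahx-Ub-VS at 0.5 µM final for 1 h. Labelled DUBs were then NeutrAvidin-enriched, digested with LysC and trypsin, and run by diaPASEF LC-MS/MS.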

USP24 = USP24 (UniProt Q9UPU5)
Sequence of USP24 (Q9UPU5 whole entry): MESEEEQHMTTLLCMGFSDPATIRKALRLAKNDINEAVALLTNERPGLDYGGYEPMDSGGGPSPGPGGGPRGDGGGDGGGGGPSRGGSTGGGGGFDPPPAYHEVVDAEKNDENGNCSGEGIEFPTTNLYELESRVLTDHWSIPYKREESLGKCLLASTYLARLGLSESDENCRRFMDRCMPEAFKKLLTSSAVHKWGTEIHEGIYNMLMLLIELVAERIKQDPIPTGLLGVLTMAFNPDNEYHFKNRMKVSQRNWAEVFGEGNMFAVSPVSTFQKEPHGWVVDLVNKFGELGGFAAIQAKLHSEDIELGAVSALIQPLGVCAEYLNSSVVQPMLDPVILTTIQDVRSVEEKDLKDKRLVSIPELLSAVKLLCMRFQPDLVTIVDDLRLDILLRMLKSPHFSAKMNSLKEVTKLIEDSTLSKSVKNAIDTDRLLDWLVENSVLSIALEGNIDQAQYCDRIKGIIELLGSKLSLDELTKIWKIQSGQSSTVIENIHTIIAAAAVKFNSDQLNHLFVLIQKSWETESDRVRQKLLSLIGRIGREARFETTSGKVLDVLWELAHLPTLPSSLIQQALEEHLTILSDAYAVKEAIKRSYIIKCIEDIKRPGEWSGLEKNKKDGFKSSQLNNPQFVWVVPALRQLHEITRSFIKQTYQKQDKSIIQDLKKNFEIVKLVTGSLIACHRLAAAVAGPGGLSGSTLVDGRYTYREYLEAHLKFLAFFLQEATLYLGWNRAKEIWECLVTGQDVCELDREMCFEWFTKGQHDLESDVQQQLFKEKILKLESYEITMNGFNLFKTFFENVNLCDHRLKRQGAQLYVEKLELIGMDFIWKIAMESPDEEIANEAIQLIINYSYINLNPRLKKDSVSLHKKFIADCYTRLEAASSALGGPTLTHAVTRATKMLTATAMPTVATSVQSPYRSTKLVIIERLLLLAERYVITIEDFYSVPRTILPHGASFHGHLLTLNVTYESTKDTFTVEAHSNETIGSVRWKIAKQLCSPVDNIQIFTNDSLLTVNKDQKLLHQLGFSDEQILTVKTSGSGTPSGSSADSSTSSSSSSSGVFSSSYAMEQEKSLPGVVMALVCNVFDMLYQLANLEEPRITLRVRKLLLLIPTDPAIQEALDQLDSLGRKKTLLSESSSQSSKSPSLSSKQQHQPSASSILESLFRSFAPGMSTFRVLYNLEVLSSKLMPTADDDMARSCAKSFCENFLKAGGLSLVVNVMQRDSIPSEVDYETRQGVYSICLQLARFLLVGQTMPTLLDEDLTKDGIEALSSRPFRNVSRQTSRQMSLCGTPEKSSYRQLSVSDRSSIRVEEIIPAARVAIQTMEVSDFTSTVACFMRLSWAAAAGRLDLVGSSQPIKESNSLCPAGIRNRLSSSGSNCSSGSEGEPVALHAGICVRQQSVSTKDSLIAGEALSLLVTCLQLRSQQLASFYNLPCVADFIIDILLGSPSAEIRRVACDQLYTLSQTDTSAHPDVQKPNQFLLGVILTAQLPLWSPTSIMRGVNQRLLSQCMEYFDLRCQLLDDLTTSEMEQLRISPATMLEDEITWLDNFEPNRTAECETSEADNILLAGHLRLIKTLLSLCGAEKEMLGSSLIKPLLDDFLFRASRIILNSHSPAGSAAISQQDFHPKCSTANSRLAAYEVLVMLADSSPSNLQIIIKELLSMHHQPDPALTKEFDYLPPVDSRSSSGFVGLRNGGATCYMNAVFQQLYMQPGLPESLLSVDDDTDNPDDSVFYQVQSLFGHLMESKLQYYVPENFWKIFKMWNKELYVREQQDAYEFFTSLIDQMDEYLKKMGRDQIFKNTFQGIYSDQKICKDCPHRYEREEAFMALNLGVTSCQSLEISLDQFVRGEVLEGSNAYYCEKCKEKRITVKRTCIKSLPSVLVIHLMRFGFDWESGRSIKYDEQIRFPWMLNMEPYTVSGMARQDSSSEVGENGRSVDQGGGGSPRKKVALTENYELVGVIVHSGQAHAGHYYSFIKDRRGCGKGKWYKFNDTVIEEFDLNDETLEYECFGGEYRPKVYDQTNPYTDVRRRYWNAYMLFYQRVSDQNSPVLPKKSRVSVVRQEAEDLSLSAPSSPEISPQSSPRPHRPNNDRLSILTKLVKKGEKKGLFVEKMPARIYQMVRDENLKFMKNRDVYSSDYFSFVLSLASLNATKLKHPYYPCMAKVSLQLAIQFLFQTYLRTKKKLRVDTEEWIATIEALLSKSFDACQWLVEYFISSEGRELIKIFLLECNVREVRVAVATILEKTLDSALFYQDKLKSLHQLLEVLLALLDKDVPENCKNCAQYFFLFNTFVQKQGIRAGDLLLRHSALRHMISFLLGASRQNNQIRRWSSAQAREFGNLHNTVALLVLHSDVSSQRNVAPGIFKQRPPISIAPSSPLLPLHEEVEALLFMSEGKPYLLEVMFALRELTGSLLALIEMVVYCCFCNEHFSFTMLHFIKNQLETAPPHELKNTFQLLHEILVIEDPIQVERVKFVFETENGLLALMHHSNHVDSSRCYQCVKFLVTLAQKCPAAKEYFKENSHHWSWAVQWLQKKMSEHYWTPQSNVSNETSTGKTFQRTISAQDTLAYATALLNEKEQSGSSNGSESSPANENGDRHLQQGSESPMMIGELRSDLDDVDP
Method in brief: as §1

USP25 = target: T2, USP25 (UniProt Q9UHP3)
T2 sequence (whole entry): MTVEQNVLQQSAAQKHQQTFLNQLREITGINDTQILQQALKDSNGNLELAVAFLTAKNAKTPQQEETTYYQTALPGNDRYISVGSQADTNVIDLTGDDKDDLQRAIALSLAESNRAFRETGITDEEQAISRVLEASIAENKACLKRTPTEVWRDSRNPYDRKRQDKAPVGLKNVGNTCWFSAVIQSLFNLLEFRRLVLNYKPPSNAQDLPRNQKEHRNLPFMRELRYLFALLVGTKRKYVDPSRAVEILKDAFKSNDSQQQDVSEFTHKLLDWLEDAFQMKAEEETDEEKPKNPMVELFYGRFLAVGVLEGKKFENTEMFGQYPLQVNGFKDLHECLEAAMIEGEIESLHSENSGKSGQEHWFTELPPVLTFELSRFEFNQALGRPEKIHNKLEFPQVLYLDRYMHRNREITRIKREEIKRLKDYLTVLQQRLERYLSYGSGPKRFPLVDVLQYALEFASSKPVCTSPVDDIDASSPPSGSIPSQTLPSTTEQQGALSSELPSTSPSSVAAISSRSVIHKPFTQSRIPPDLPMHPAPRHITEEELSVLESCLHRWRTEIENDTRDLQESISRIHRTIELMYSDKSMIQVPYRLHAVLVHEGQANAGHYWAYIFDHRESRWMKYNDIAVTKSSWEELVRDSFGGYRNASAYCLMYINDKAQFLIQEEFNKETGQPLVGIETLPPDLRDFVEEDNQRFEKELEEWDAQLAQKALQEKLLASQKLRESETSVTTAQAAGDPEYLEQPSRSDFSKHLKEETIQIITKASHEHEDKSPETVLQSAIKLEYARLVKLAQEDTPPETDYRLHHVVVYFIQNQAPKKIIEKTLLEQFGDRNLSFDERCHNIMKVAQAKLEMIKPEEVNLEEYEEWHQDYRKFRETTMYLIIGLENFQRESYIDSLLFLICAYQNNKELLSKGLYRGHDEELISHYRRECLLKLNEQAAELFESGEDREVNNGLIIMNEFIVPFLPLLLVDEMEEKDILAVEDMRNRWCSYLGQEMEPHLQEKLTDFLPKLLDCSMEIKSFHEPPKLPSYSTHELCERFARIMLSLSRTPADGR
Method in brief: as §1

USP28 = target: T3, USP28 (UniProt Q96RU2)
T3 sequence (whole entry): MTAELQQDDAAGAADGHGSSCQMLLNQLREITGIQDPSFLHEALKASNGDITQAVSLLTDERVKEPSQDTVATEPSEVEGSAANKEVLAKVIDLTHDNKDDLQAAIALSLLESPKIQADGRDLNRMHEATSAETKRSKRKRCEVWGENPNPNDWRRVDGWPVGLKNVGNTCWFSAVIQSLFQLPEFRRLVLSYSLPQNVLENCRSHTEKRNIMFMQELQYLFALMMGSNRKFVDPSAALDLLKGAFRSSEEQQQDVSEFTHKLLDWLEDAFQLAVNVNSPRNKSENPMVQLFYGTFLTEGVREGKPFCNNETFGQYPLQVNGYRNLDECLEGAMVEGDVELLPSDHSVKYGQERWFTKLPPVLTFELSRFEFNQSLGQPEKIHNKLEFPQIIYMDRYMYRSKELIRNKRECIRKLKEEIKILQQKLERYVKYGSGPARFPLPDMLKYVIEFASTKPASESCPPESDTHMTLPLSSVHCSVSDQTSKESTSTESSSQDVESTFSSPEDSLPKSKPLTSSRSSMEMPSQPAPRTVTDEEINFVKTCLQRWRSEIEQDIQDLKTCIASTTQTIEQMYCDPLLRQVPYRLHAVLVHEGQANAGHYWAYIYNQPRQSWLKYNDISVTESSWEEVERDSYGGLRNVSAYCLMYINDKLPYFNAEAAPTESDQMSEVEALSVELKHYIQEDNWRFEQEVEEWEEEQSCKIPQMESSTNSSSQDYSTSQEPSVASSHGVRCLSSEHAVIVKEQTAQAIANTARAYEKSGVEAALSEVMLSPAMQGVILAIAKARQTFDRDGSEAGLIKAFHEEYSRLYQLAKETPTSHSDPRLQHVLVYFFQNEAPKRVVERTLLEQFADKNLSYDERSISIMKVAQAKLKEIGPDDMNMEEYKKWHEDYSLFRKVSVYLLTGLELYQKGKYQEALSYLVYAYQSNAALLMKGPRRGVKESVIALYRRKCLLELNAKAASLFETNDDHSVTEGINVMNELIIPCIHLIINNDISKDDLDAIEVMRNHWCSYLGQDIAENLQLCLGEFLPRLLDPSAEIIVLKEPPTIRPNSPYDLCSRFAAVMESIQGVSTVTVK
Method in brief: as §1

Measured: log2 ratio of Biotin-Ahx-Ub-VS probe labelling

Cc1cccc(NC(=O)[C@@H]2CCCN2C(=O)CCl)n1
inactive: USP19 -0.349 | USP24 -0.45 | USP25 -0.327 | USP28 -0.61
